Data on seven compounds can be found in ChEMBL document CHEMBL3988442, “University of Dundee, Small-Polar-MMV Screening Library” (2021).

SMILES strings stand for the structures.

For this test, the target named is Shiga toxin 2 (Escherichia coli O157:H7) (UniProt P09385+P09386). Put plainly: E. coli 0.157:H7 Shiga Toxin SOP - stx2 screening assay. The test is classed as functional. Also on record: scale not given: direction of the effect not stated beside the values. To be noted: 30 µM.
Take `CC(NC1CCN(CCS(C)(=O)=O)CC1)c1ccc(Cl)cc1` (configuration not stated): the Percent Effect was -1.87%.

As to `O=C1CC(c2ccsc2)c2sc(C(=O)O)c(-c3ccccc3)c2N1` (configuration not stated), the Percent Effect came to 17.4%.

Regarding `COc1c(CNCc2cccc(CN(C)C)c2)c(C)nn1C`, the Percent Effect is 13.1%.

As for `N#Cc1cccc(S(=O)(=O)NC(=O)COC2CCCC2)c1`, the Percent Effect is -31%.

As for `O=C(C[C@@H]1COC[C@H]2CN(Cc3ccc(F)cc3)C[C@@H]12)N1CCCCO1`, the Percent Effect was -37.2%.

For the compound `COc1nccc(N2CCN(Cc3ccc(C)cc3)C(=O)C2)c1C#N`, the Percent Effect was -64.8%.

`O=C(CCc1ccc(=O)[nH]n1)N1CCCC(COc2ccc(F)cc2)C1` (configuration not stated): the Percent Effect was determined as 6.15%.
